Results as given in PubChem BioAssay (NCATS).
Where “and” joins values, the source holds several entries; their conditions need not be identical. Equal entries are not always repeated. Inconclusive results are not listed. Calls of active or inactive are those of the source. Calls follow the shape of the dose curve; as a rule, active = well fitted curve in the direction sought with a large enough effect; inconclusive = small, poorly fitted or top-dose-only effect, or another doubt; inactive = no such curve, though single readings can be large; an effect the other way counts as inactive or inconclusive.

What was measured:
[1] = target: Cellular tumor antigen p53 (Homo sapiens) (UniProt P04637); assay: Primary qHTS for small molecule compounds that upregulate eGFP-tagged delta133p53alpha (in N-terminal) cells. (AID 2060322); conditions: NCI-H358 eGFP-delta133p53alpha fluorescence, 24 h; activation: active compounds read high;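 also: series mostly up to about 56 µM; 0% = DMSO vehicle and 100% = reference activator; nearly all actives have a fitted effect of over 75% in size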
Outline: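 NCI-H358 cells pre-induced 24 h with 10 ng/ml doxycycline to express N-terminal eGFP-delta133p53alpha, then dosed 24 h at 37C without doxycycline; fixed, Hoechst-stained, GFP intensity by laser scanning cytometry, normalized to DMSO (0%) and 57.5 uM 5-azacytidine (100%).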

[2] = target: Aldehyde dehydrogenase, mitochondrial (Homo sapiens) (UniProt P05091); assay: qHTS for Inhibitors of the Aldehyde Dehydrogenase Family (ALDH2) Primary screen (AID 2061308);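 also: plate controls were vehicle for no effect and reference inhibitor for full effect; nearly all actives have a fitted effect of over 55% in size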
[3] = target: Retinaldehyde dehydrogenase 3 (Homo sapiens) (UniProt P47895); assay: qHTS for Inhibitors of the Aldehyde Dehydrogenase Family (ALDH1A3) Validation screen (AID 2061312); also: % is scaled to controls: 0 for no effect and ±100 for the full control effect; nearly all actives have a fitted effect of over 45% in size
[4] = target: Retinaldehyde dehydrogenase 3 (Homo sapiens) (UniProt P47895); assay: qHTS for Inhibitors of the Aldehyde Dehydrogenase Family (ALDH1A3) Primary screen (AID 2061315);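 also: plate controls were DMSO vehicle for no effect and reference inhibitor for full effect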

Sequence of Cellular tumor antigen p53 (Homo sapiens) (P04637 whole entry, looked up): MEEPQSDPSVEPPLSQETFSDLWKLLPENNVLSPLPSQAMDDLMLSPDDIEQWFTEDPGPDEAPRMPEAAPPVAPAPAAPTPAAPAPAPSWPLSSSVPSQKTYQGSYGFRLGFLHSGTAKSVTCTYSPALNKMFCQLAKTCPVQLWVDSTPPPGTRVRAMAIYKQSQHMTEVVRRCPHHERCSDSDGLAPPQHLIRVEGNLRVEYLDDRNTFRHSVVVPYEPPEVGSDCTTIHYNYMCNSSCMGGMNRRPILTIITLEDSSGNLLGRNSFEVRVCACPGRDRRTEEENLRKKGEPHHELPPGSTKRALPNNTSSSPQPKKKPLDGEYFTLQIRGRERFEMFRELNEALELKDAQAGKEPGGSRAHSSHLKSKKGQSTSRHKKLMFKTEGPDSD

COc1ccc([C@H](Cc2ccncc2)c2ccccc2)cc1OC1CCCC1
inactive: activation [1] -2.86% | Potency [2] | Potency [3] | Potency [4]

CC[C@H]1OC(=O)C[C@@H](O)[C@H](C)[C@@H](O[C@@H]2O[C@H](C)[C@@H](O)[C@H](N(C)C)[C@H]2O)[C@@H](CCN2C[C@H](C)C[C@H](C)C2)C[C@@H](C)C(=O)/C=C/C(C)=C/[C@@H]1CO[C@@H]1O[C@H](C)[C@@H](O)[C@@H](OC)[C@H]1OC
inactive: activation [1] -8.59% | Potency [2] | Potency [3] | Potency [4]

CC(C)n1c(=O)c(C(=O)NC2CC3CCC(C2)N3C[C@@H](O)CN(C)S(C)(=O)=O)cc2ccccc21 (stereo not given in full)
inactive: activation [1] -10.5% | Potency [2] | Potency [3] | Potency [4]

CN(C)c1nc(Cc2ccc(NC(=O)c3ccc4ccccc4c3)cc2)nc(Cl)c1CC(=O)O
inactive: activation [1] -3.03% and -7.64% | Potency [2] | Potency [3] | Potency [4]

Cn1c(SCC(=O)N2CCC[C@H]2C(=O)Nc2ccccc2-c2ccccc2)nc2ccccc21
inactive: activation [1] 4.77% | Potency [2] | Potency [3] | Potency [4]
